Laboratory results published in the supplement of paper PMC3545927.
The list shows a part of the results. No count for the full screen is at hand.

Target: furin, P09958
Experiment: furin cleavage Z-score vs untreated control; higher = more cleavage, active = 3.5 or more, inactive = 1 or less, 8 variable residues between constant flanks
Procedure, shortened: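 Purified furin cleaved 8-mer peptides that were fused to a cDNA oligonucleotide and held on magnetic beads by their N-terminus. Each 0.01 ml reaction used a 1:10 enzyme:substrate ratio in 50 mM HEPES pH 7.5 with CaCl2 and NaCl and ran 7.5, 15 or 30 min. Released DNA was adapter-tagged by PCR and sequenced, and read counts gave abundance. The cleavage Z-score came from log counts against furin-free reactions, lowess-adjusted and scaled by median absolute deviation.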

Sequence of furin, P09958 (P09958 whole entry): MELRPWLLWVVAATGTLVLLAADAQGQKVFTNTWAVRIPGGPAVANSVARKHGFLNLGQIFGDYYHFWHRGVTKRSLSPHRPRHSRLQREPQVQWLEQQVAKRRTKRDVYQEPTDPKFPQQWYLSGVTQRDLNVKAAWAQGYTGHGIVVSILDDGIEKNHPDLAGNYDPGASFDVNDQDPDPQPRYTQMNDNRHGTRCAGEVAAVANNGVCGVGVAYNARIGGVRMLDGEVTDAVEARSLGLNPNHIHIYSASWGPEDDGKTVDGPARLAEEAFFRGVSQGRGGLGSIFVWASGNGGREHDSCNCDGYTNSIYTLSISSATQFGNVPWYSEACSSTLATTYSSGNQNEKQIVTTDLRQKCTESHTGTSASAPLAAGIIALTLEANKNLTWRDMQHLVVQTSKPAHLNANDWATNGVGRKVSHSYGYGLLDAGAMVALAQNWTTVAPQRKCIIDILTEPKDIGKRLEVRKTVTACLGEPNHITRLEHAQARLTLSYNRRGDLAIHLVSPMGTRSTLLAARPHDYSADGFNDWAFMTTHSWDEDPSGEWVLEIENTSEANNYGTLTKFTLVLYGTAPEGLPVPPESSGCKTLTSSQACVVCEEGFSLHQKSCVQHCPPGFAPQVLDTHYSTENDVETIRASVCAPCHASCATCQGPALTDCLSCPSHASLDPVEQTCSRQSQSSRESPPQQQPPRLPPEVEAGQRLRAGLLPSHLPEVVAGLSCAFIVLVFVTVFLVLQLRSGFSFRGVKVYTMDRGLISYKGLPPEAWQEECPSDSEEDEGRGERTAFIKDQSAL

CAEQVTSTWVAGNASASA [HC2182]
furin cleavage Z-score (7.5 min): 1.33 | furin cleavage Z-score (15 min): -1.99 (inactive) | furin cleavage Z-score (30 min): 0.572 (inactive)

CAVVCCSSSYAGNASASA [HC2057]
furin cleavage Z-score (7.5 min): 0.153 (inactive) | furin cleavage Z-score (15 min): -0.457 (inactive) | furin cleavage Z-score (30 min): -1.02 (inactive)

CAVKPRPARSAGNASASA [FS-1499]
furin cleavage Z-score (7.5 min): 10.9 (active) | furin cleavage Z-score (15 min): 11.1 (active) | furin cleavage Z-score (30 min): 7.25 (active)

CAVPESDAAAAGNASASA [HC1128]
furin cleavage Z-score (7.5 min): -0.849 (inactive) | furin cleavage Z-score (15 min): -1.42 (inactive) | furin cleavage Z-score (30 min): -1.68 (inactive)

CADLGRPARSAGNASASA [FS-1447]
furin cleavage Z-score (7.5 min): -0.204 (inactive) | furin cleavage Z-score (15 min): -0.114 (inactive) | furin cleavage Z-score (30 min): 1.88

CALPRRPARSAGNASASA [FS-1231]
furin cleavage Z-score (7.5 min): 5.68 (active) | furin cleavage Z-score (15 min): 6.25 (active) | furin cleavage Z-score (30 min): 4.95 (active)

CAVPRRPARAAGNASASA [FS-150]
furin cleavage Z-score (7.5 min): 9.11 (active) | furin cleavage Z-score (15 min): 8.34 (active) | furin cleavage Z-score (30 min): 7.62 (active)

CARLRKQARAAGNASASA [FS-2711]
furin cleavage Z-score (7.5 min): 0.606 (inactive) | furin cleavage Z-score (15 min): 1.95 | furin cleavage Z-score (30 min): 3

CAVTPCAAEEAGNASASA [HC1376]
furin cleavage Z-score (7.5 min): -0.828 (inactive) | furin cleavage Z-score (15 min): -1.48 (inactive) | furin cleavage Z-score (30 min): -0.78 (inactive)

CAVVCCSYSYAGNASASA [HC2049]
furin cleavage Z-score (7.5 min): 0.949 (inactive) | furin cleavage Z-score (15 min): 0.0975 (inactive) | furin cleavage Z-score (30 min): -1.13 (inactive)

CARFPRAAHPAGNASASA [FS-2139]
furin cleavage Z-score (7.5 min): 3.15 | furin cleavage Z-score (15 min): 2.75 | furin cleavage Z-score (30 min): 4.11 (active)

CAVVCCMMSYAGNASASA [HC108]
furin cleavage Z-score (7.5 min): 0.208 (inactive) | furin cleavage Z-score (15 min): 0.787 (inactive) | furin cleavage Z-score (30 min): 1.59

CARLDRSYSYAGNASASA [FS-2986]
furin cleavage Z-score (7.5 min): 0.288 (inactive) | furin cleavage Z-score (15 min): -0.0412 (inactive) | furin cleavage Z-score (30 min): -1.47 (inactive)

CASTPCSAHPAGNASASA [HC2579]
furin cleavage Z-score (7.5 min): -0.671 (inactive) | furin cleavage Z-score (15 min): 0.373 (inactive) | furin cleavage Z-score (30 min): 0.672 (inactive)

CARFPRAYSYAGNASASA [FS-2924]
furin cleavage Z-score (7.5 min): -0.296 (inactive) | furin cleavage Z-score (15 min): 0.732 (inactive) | furin cleavage Z-score (30 min): 4.36 (active)

CARFKRQTSYAGNASASA [FS-2923]
furin cleavage Z-score (7.5 min): 8.28 (active) | furin cleavage Z-score (15 min): 8.05 (active) | furin cleavage Z-score (30 min): 8.39 (active)

CAVVCCSTSYAGNASASA [HC2058]
furin cleavage Z-score (7.5 min): 1.72 | furin cleavage Z-score (15 min): 0.804 (inactive) | furin cleavage Z-score (30 min): 2.04

CARFPRTWWQAGNASASA [FS-1949]
furin cleavage Z-score (7.5 min): 0.217 (inactive) | furin cleavage Z-score (15 min): -0.0617 (inactive) | furin cleavage Z-score (30 min): 0.886 (inactive)

CAMWECSQHLAGNASASA [HC1688]
furin cleavage Z-score (7.5 min): 0.266 (inactive) | furin cleavage Z-score (15 min): 1.15 | furin cleavage Z-score (30 min): 1.3

CADTPCSGSWAGNASASA [HC1831]
furin cleavage Z-score (7.5 min): -0.725 (inactive) | furin cleavage Z-score (15 min): -0.574 (inactive) | furin cleavage Z-score (30 min): -0.127 (inactive)

CALGVRVCEKAGNASASA [HC1453]
furin cleavage Z-score (7.5 min): -0.269 (inactive) | furin cleavage Z-score (15 min): -0.873 (inactive) | furin cleavage Z-score (30 min): -1.56 (inactive)

CAIAAAGQLDAGNASASA [HC1640]
furin cleavage Z-score (7.5 min): 0.168 (inactive) | furin cleavage Z-score (15 min): -0.469 (inactive) | furin cleavage Z-score (30 min): -1.87 (inactive)

CAKRLRRRREAGNASASA [FS-1224]
furin cleavage Z-score (7.5 min): 6.7 (active) | furin cleavage Z-score (15 min): 5.88 (active) | furin cleavage Z-score (30 min): 4.7 (active)

CAKRSRRIRPAGNASASA [FS-1461]
furin cleavage Z-score (7.5 min): -0.256 (inactive) | furin cleavage Z-score (15 min): 1.6 | furin cleavage Z-score (30 min): 0.134 (inactive)

CAKRARVVREAGNASASA [FS-262]
furin cleavage Z-score (7.5 min): 9.07 (active) | furin cleavage Z-score (15 min): 8.16 (active) | furin cleavage Z-score (30 min): 7.16 (active)

CASRDRRRREAGNASASA [FS-195]
furin cleavage Z-score (7.5 min): 10.8 (active) | furin cleavage Z-score (15 min): 10.8 (active) | furin cleavage Z-score (30 min): 7.22 (active)

CAFLATCINGAGNASASA [HC695]
furin cleavage Z-score (7.5 min): -1 (inactive) | furin cleavage Z-score (15 min): -1.97 (inactive) | furin cleavage Z-score (30 min): 0.404 (inactive)

CALVGSATLCAGNASASA [HC293]
furin cleavage Z-score (7.5 min): -0.853 (inactive) | furin cleavage Z-score (15 min): -0.387 (inactive) | furin cleavage Z-score (30 min): -0.923 (inactive)

CARREVPCHRAGNASASA [HC2433]
furin cleavage Z-score (7.5 min): 0.899 (inactive) | furin cleavage Z-score (15 min): 1.63 | furin cleavage Z-score (30 min): 1.91

CAREPRLVGGAGNASASA [FS-2136]
furin cleavage Z-score (7.5 min): -1.44 (inactive) | furin cleavage Z-score (15 min): -0.28 (inactive) | furin cleavage Z-score (30 min): 0.256 (inactive)

CAATCINGVCAGNASASA [HC696]
furin cleavage Z-score (7.5 min): -1.44 (inactive) | furin cleavage Z-score (15 min): -0.421 (inactive) | furin cleavage Z-score (30 min): -0.171 (inactive)

CAFQNRRARHAGNASASA [FS-1589]
furin cleavage Z-score (7.5 min): 9.77 (active) | furin cleavage Z-score (15 min): 11.1 (active) | furin cleavage Z-score (30 min): 10.3 (active)

CAFSPRRHWTAGNASASA [HC307]
furin cleavage Z-score (7.5 min): 0.332 (inactive) | furin cleavage Z-score (15 min): -0.669 (inactive) | furin cleavage Z-score (30 min): -0.85 (inactive)

CAAAWETARHAGNASASA [HC1568]
furin cleavage Z-score (7.5 min): 0.137 (inactive) | furin cleavage Z-score (15 min): 0.318 (inactive) | furin cleavage Z-score (30 min): -0.358 (inactive)

CAAAARRRRHAGNASASA [FS-638]
furin cleavage Z-score (7.5 min): 5.47 (active) | furin cleavage Z-score (15 min): 5.84 (active) | furin cleavage Z-score (30 min): 3.86 (active)

CAYRCRRPRHAGNASASA [FS-1621]
furin cleavage Z-score (7.5 min): 0.22 (inactive) | furin cleavage Z-score (15 min): 1.07 | furin cleavage Z-score (30 min): 0.99 (inactive)

CARPGRLDRHAGNASASA [FS-917]
furin cleavage Z-score (7.5 min): 1.02 | furin cleavage Z-score (15 min): -0.871 (inactive) | furin cleavage Z-score (30 min): 0.899 (inactive)

CAFVAPGERPAGNASASA [HC911]
furin cleavage Z-score (7.5 min): -1.27 (inactive) | furin cleavage Z-score (15 min): -0.656 (inactive) | furin cleavage Z-score (30 min): -0.848 (inactive)

CASTRRRPRHAGNASASA [FS-1170]
furin cleavage Z-score (7.5 min): 4.52 (active) | furin cleavage Z-score (15 min): 3.46 | furin cleavage Z-score (30 min): 2.74

CARHGRRRRHAGNASASA [FS-1156]
furin cleavage Z-score (7.5 min): 10.6 (active) | furin cleavage Z-score (15 min): 11.5 (active) | furin cleavage Z-score (30 min): 8.22 (active)

CATRRRTPRPAGNASASA [FS-1293]
furin cleavage Z-score (7.5 min): -0.0603 (inactive) | furin cleavage Z-score (15 min): -0.269 (inactive) | furin cleavage Z-score (30 min): 0.573 (inactive)

CATWVLVGGVAGNASASA [HC990]
furin cleavage Z-score (7.5 min): 0.127 (inactive) | furin cleavage Z-score (15 min): -1.42 (inactive) | furin cleavage Z-score (30 min): 0.528 (inactive)

CAAYAAQGYKAGNASASA [HC782]
furin cleavage Z-score (7.5 min): -0.0157 (inactive) | furin cleavage Z-score (15 min): -1.07 (inactive) | furin cleavage Z-score (30 min): -0.556 (inactive)
